The nature of assay [1]: NCI Yeast Anticancer Drug Screen. Data for the rad50 strain (AID 155).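 Note: 0% = growth of vehicle-only cultures of the same strain.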 The conditions noted are these: S. cerevisiae rad50 strain growth inhibition, active compounds read high. Summed up: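 Relative growth inhibition (compound vs vehicle) was measured in yeast with a defined repair-gene alteration.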
Assay [2] is described as follows: NCI Yeast Anticancer Drug Screen. Data for the mec2-1 strain (AID 157). The conditions noted are these: S. cerevisiae mec2-1 strain, active compounds read high. A digest of the protocol:
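Readout is yeast growth inhibition, normalised to vehicle-treated controls, in the mec2-1 strain exposed to compound.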

A short description of assay [3]: NCI Yeast Anticancer Drug Screen. Data for the sgs1 mgt1 strain (AID 161).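 Note: 0% = growth of cultures given vehicle only.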 As to conditions: S. cerevisiae sgs1 mgt1 strain, active compounds read high. A digest of the protocol:
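Growth of a repair-deficient yeast mutant was monitored after compound treatment and expressed as inhibition relative to vehicle-treated cultures.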

Assay [4] is described as follows: NCI Yeast Anticancer Drug Screen. Data for the cln2 rad14 strain (AID 165).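 Note: 0% = growth equal to vehicle treated cultures.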 As to conditions: S. cerevisiae cln2 rad14 strain, active compounds read high. A digest of the protocol: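 Relative to vehicle controls, growth inhibition of compound-treated cln2 rad14 yeast was recorded.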
Assay [5] can be described thus: NCI Yeast Anticancer Drug Screen. Data for the bub3 strain (AID 167). As to conditions: S. cerevisiae bub3 mutant strain, active compounds read high. Summed up:
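Screening used yeast with an engineered genetic alteration affecting cell cycle control. Compound-exposed cultures were compared with vehicle cultures, and reduced growth was taken as inhibition.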

Assay [6] in a line: NCI Yeast Anticancer Drug Screen. Data for the mlh1 rad18 strain (AID 175). The conditions noted are these: S. cerevisiae mlh1 rad18 strain growth inhibition, active compounds read high. A digest of the protocol:
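Test agents were incubated with a yeast strain of defined genotype (DNA damage repair defect). Inhibition of growth was derived by comparison with vehicle-exposed cultures.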

Where [7] appears, read: at 5.0 µM (retest, dose inferred, filed as 0.5).
Setting [8] is: at 50.0 µM (retest, dose inferred, filed as 5.0).

About 79,000 compounds went through this panel and 15% of them were active in at least one assay; those are over-represented in the sample as a whole. A number with no mark means an inactive call. The source made the active and inactive calls. Cut-off read from the data, not from the text of the source: active = growth inhibition above about 70%; inactive = the rest.

As to `O=[N+]([O-])c1ccc([I+]c2ccccc2)cc1`, the growth inhibition in assay [1] (setting [7]) is 86% (active); in assay [1] (setting [8]) it was 96% (active); in assay [1] (at 50.0 µM), 82.8% (active); in assay [2] (setting [7]) it was 40%; in assay [2] (setting [8]) it was 95% (active); in assay [2] (at 50.0 µM), 86% (active). Moreover, the growth inhibition in assay [3] (setting [7]) is 77% (active); in assay [3] (setting [8]) it was 96% (active); in assay [3] (at 50.0 µM) it was 87.2% (active); in assay [4] (setting [7]), 30%; in assay [4] (setting [8]), 87% (active); in assay [4] (at 50.0 µM), 82.9% (active). For the same molecule, the growth inhibition in assay [5] (setting [7]) is 61%; in assay [5] (setting [8]), 96% (active); in assay [5] (at 50.0 µM), 88.2% (active); in assay [6] (setting [7]) it was 82% (active); in assay [6] (setting [8]), 95% (active).
Regarding `CC1OC(OC2C(OC3CCC4(C)C(CCC5(C)C4CC=C4C6CC(C)(C)CCC6(C(=O)O)CCC45C)C3(C)CO)OCC(O)C2O)C(O)C(O)C1O` (centres undefined), the growth inhibition in assay [1] (setting [7]) is 94% (active); in assay [1] (setting [8]), 99% (active); in assay [1] (at 50.0 µM), 89.5% (active); in assay [2] (setting [7]), 87% (active); in assay [2] (setting [8]) it was 100% (active); in assay [2] (at 50.0 µM), 89.8% (active). For the same molecule, the growth inhibition in assay [3] (setting [7]) is 95% (active); in assay [3] (setting [8]) it was 99% (active); in assay [3] (at 50.0 µM) it was 90.3% (active); in assay [4] (setting [7]) it was 89% (active); in assay [4] (setting [8]), 98% (active); in assay [4] (at 50.0 µM), 88.5% (active). Besides, the growth inhibition in assay [5] (setting [7]) is 97% (active); in assay [5] (setting [8]), 99% (active); in assay [5] (at 50.0 µM), 87.7% (active).
For the molecule `COc1c(C)c2c(c(O)c1C/C=C(\C)CCC(=O)O)C(=O)OC2`, the growth inhibition in assay [1] (setting [7]) was 31%; in assay [1] (setting [8]), 86% (active); in assay [1] (at 50.0 µM), 85.3% (active); in assay [2] (setting [7]), 11%; in assay [2] (setting [8]), 88% (active); in assay [2] (at 50.0 µM), 90.9% (active). Moreover, the growth inhibition is 30% in assay [3] (setting [7]); 90% (active) in assay [3] (setting [8]); 92.2% (active) in assay [3] (at 50.0 µM); 32% in assay [4] (setting [7]); 95% (active) in assay [4] (setting [8]); 90.2% (active) in assay [4] (at 50.0 µM). For the same molecule, the growth inhibition is 17% in assay [5] (setting [7]); 91% (active) in assay [5] (setting [8]); 89.2% (active) in assay [5] (at 50.0 µM); 38% in assay [6] (setting [7]); 92% (active) in assay [6] (setting [8]).
With `COc1cc([C@@H]2c3cc4c(cc3[C@H](OC3OC5COC(c6ccccc6)OC5C(O)C3O)[C@H]3COC(=O)[C@H]23)OCO4)cc(OC)c1OC` (some centres undefined), the growth inhibition in assay [1] (setting [7]) is -4%; in assay [1] (setting [8]) it was 91% (active); in assay [1] (at 50.0 µM), 81.3% (active); in assay [2] (setting [7]), -13%; in assay [2] (setting [8]), 77% (active); in assay [2] (at 50.0 µM), 81% (active). In addition, the growth inhibition is 18% in assay [3] (setting [7]); 70% (active) in assay [3] (setting [8]); 76.3% (active) in assay [3] (at 50.0 µM); 12% in assay [4] (setting [7]); 56% in assay [4] (setting [8]); 63% in assay [4] (at 50.0 µM). For the same molecule, the growth inhibition is 5% in assay [5] (setting [7]); 82% (active) in assay [5] (setting [8]); 77.5% (active) in assay [5] (at 50.0 µM); -4% in assay [6] (setting [7]); 91% (active) in assay [6] (setting [8]); 81% (active) in assay [6] (at 50.0 µM).
In the case of `CCN(CC)CC(O)c1cc(-c2ccc(Cl)cc2)nc2cc(Cl)ccc12` (centres undefined), the growth inhibition was 2% in assay [1] (setting [7]); 99% (active) in assay [1] (setting [8]); 98% (active) in assay [1] (at 50.0 µM); -3% in assay [2] (setting [7]); 100% (active) in assay [2] (setting [8]); 93.9% (active) in assay [2] (at 50.0 µM). The growth inhibition in assay [3] (setting [7]) is -1%; in assay [3] (setting [8]), 99% (active); in assay [3] (at 50.0 µM) it was 99.7% (active); in assay [4] (setting [7]), -2%; in assay [4] (setting [8]), 99% (active); in assay [4] (at 50.0 µM) it was 47.9%. The growth inhibition is -3% in assay [5] (setting [7]), 99% (active) in assay [5] (setting [8]) and 78.5% (active) in assay [5] (at 50.0 µM).
In the case of `CC(=O)c1ccc2c(c1)CCc1ccccc1-2`, the growth inhibition in assay [1] (setting [7]) was 2%; in assay [1] (setting [8]), 85% (active); in assay [1] (at 50.0 µM) it was 12.5%; in assay [2] (setting [7]) it was -33%; in assay [2] (setting [8]), 49%; in assay [2] (at 50.0 µM) it was -8.9%. The growth inhibition in assay [3] (setting [7]) is 2%; in assay [3] (setting [8]) it was 55%; in assay [3] (at 50.0 µM) it was 36.1%; in assay [4] (setting [7]), 2%; in assay [4] (setting [8]) it was 8%; in assay [4] (at 50.0 µM), 52.5%. In addition, the growth inhibition is 45% in assay [5] (setting [7]); 89% (active) in assay [5] (setting [8]); 30.4% in assay [5] (at 50.0 µM); 1% in assay [6] (setting [7]); 79% (active) in assay [6] (setting [8]); 15.9% in assay [6] (at 50.0 µM).
In the case of `N=C1C(=N)c2ccccc2-c2ccccc21`, the growth inhibition in assay [1] (setting [7]) is 9%; in assay [1] (setting [8]) it was 99% (active); in assay [1] (at 50.0 µM), 88.8% (active); in assay [2] (setting [7]), 25%; in assay [2] (setting [8]), 100% (active); in assay [2] (at 50.0 µM), 91.2% (active). In addition, the growth inhibition in assay [3] (setting [7]) was 17%; in assay [3] (setting [8]), 38%; in assay [3] (at 50.0 µM), 91.9% (active); in assay [4] (setting [7]), 18%; in assay [4] (setting [8]), 87% (active); in assay [4] (at 50.0 µM), 91.7% (active). The growth inhibition is 11% in assay [5] (setting [7]); 99% (active) in assay [5] (setting [8]); 89.6% (active) in assay [5] (at 50.0 µM); 19% in assay [6] (setting [7]); 99% (active) in assay [6] (setting [8]); 89.2% (active) in assay [6] (at 50.0 µM).
Regarding `Cc1nc([N+](=O)[O-])c(Sc2nncc(-c3ccccc3)n2)n1C`, the growth inhibition is 8% in assay [1] (setting [7]); 34% in assay [1] (setting [8]); 97.3% (active) in assay [1] (at 50.0 µM); 4% in assay [2] (setting [7]); 38% in assay [2] (setting [8]); 97.5% (active) in assay [2] (at 50.0 µM). Moreover, the growth inhibition in assay [3] (setting [7]) is 7%; in assay [3] (setting [8]) it was 28%; in assay [3] (at 50.0 µM), 95% (active); in assay [4] (setting [7]) it was -5%; in assay [4] (setting [8]), 9%; in assay [4] (at 50.0 µM) it was 93% (active). For the same molecule, the growth inhibition in assay [5] (setting [7]) was 1%; in assay [5] (setting [8]), 21%; in assay [5] (at 50.0 µM) it was 97.6% (active).
In the case of `S=C(S)OCN1CCOCC1`, the growth inhibition in assay [1] (setting [7]) is 80% (active); in assay [1] (setting [8]), 32%; in assay [1] (at 50.0 µM), 98.1% (active); in assay [2] (setting [7]) it was 59%; in assay [2] (setting [8]) it was 23%; in assay [2] (at 50.0 µM) it was 98.2% (active). The growth inhibition was 70% (active) in assay [3] (setting [7]); 28% in assay [3] (setting [8]); 96.8% (active) in assay [3] (at 50.0 µM); 58% in assay [4] (setting [7]); 20% in assay [4] (setting [8]); 97.3% (active) in assay [4] (at 50.0 µM). The growth inhibition in assay [5] (setting [7]) was 55%; in assay [5] (setting [8]), 27%; in assay [5] (at 50.0 µM), 98.8% (active); in assay [6] (setting [7]) it was 51%; in assay [6] (setting [8]), 35%; in assay [6] (at 50.0 µM) it was 98.2% (active).
With `O=C(Cc1ccccc1)C(F)(F)F`, the growth inhibition in assay [1] (setting [7]) is 10%; in assay [1] (setting [8]), 70% (active); in assay [1] (at 50.0 µM), -8.45%; in assay [2] (setting [7]) it was 3%; in assay [2] (setting [8]), 15%; in assay [2] (at 50.0 µM) it was 1.95%. Also, the growth inhibition in assay [3] (setting [7]) was 4%; in assay [3] (setting [8]) it was 20%; in assay [3] (at 50.0 µM), 42.2%; in assay [4] (setting [7]), 4%; in assay [4] (setting [8]), 2%; in assay [4] (at 50.0 µM), -15.6%. The growth inhibition in assay [5] (setting [7]) was 2%; in assay [5] (setting [8]) it was 19%; in assay [5] (at 50.0 µM) it was -7.95%; in assay [6] (setting [7]), 0%; in assay [6] (setting [8]), 18%; in assay [6] (at 50.0 µM) it was 58.8%.

The values are drawn from PubChem BioAssay (NCI).
